# Values joined by “and” are separate entries in the source; they are usually repeats but may differ in a detail not shown here. Equal values may be shown once. Records with an inconclusive call do not appear. Entries that show only a call come without a potency. Active and inactive are the calls of the source. Unless noted, the call rests on the fitted dose curve.
# Key:
# [1] = Cell Viability - BJ (AID 421); conditions: BJ fibroblast viability, qHTS;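 further: potency means the concentration at half of the fitted maximal effect; cells exposed to compound for 40 hours at 37 °C before readout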
# How it was run: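 Cytotoxicity in human BJ foreskin fibroblasts is scored as loss of cellular ATP after a 40-hour exposure, measured by luciferase luminescence. Controls are DMSO and 100 uM tamoxifen.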
# [2] = Cellular Toxicity (caspase-3) Jurkat (AID 655; active means well fitted curve in the direction sought with a large enough effect; an effect the other way counts as inactive or inconclusive;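 further: cells exposed to compound for 16 h at 37 °C before reading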); conditions: Jurkat caspase-3 activation, luminescence; caspase-3 activation: at 92.2 µM (top of the series), DMSO = 0%, tamoxifen = 100%
# How it was run: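 5000 Jurkat cells/well; compound 16 hr, 37 °C; Caspase-Glo 3/7 added, 20 min RT; luminescence read. Norm: DMSO = 0%, tamoxifen 100 uM = 100%. AC50, Hill model.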
# [3] = Cell Viability - LYMP2-005 (AID 967; active means well fitted curve in the direction sought with a large enough effect; an effect the other way counts as inactive or inconclusive;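 further: cells exposed to compound for 24 h at 37 °C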)
# How it was run: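 Acute cytotoxicity is scored as a concentration-dependent drop in intracellular ATP in human lymphoblastoid LYMP2-005 cells after 24 h compound treatment. ATP is quantified by luciferase luminescence, and AC50 is derived by Hill-equation modelling.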
# [4] = target: Bile acid receptor (Homo sapiens) (UniProt Q96RI1); test: qHTS assay for small molecule antagonists of farnesoid X receptor signaling (AID 588526)
# How it was run: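 Concentration-response titrations were fitted to the Hill equation for half-maximal inhibition and maximal response, with data normalised to 50 uM chenodeoxycholic acid and DMSO control wells. Cells: FXR-UAS-bla HEK293T, dialyzed FBS.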
# [5] = target: Glucocorticoid receptor (Homo sapiens) (UniProt P04150); test: qHTS assay for small molecule agonists of glucocorticoid receptor signaling (AID 588532; active means well fitted curve in the direction sought with a large enough effect in the signal ratio, with a control signal flat; the % refers to the signal ratio); conditions: HeLa MMTV-bla, beta-lactamase ratio, agonist, 18 h; stronger effect = higher value; percent of dexamethasone control, DMSO zero
# How it was run: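 Stimulation of a glucocorticoid response element-driven beta-lactamase gene was measured in HeLa cells. Responses were scaled between DMSO basal and 0.1 uM dexamethasone, then fitted for half-maximal stimulation.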
# [6] = target: Glucocorticoid receptor (Homo sapiens) (UniProt P04150); test: qHTS assay for small molecule antagonists of glucocorticoid receptor signaling (AID 588533; active means well fitted inhibition curve with a large enough effect in the signal ratio, with a control signal flat, not every such curve was filed as active; the % refers to the signal ratio;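 further: cells stimulated with 2 nM dexamethasone as agonist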)
# How it was run: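 Antagonist-mode qHTS: compound titrations added to GRE-bla HeLa cells, then dexamethasone 2 nM final; 18 h, 37 C. CCF4 FRET fluorescence normalized to dexamethasone and DMSO; IC50 from Hill fit.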
# [7] = target: Peroxisome proliferator-activated receptor delta (Homo sapiens) (UniProt Q03181); test: qHTS assay for small molecule agonists of peroxisome proliferator-activated receptor delta signaling (AID 588534)
# How it was run: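 Agonist-mode beta-lactamase reporter readout (CCF4 dye, 2 h at RT) after 18 h at 37 °C exposure to a titration; Hill-equation fitting gave EC50 and maximal response.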
# [8] = target: Peroxisome proliferator-activated receptor gamma (Homo sapiens) (UniProt P37231); test: qHTS assay for small molecule antagonists of peroxisome proliferator-activated receptor gamma signaling (AID 588537; active means well fitted inhibition curve with a large enough effect in the signal ratio, with a control signal flat, not every such curve was filed as active; the % refers to the signal ratio;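 further: reporter cells co-stimulated with 50 nM rosiglitazone agonist during compound treatment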)
# How it was run: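 Compounds are tested as concentration series for inhibition of rosiglitazone-driven (50 nM) reporter expression in GeneBLAzer PPAR-gamma-UAS-bla HEK293 cells. After 16 h at 37 C, CCF4 substrate is added for 2 h at room temperature and blue/green fluorescence is measured.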
# [9] = target: Retinoic acid receptor RXR-alpha (Homo sapiens) (UniProt P19793); test: qHTS assay for small molecule agonists of retinoid X receptor alpha signaling (AID 588544)
# [10] = qHTS assay for small molecule agonists of the antioxidant response element (ARE) signaling pathway (AID 651741; active means well fitted activation curve with a large enough effect in the signal ratio; the % refers to the signal ratio; further: potency means the concentration at half of the fitted maximal effect)
# How it was run: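 Reporter: beta-lactamase under ARE, stably in HepG2. Exposure: 16 h, 37 C, compounds delivered in DMSO by pin tool after 5 h cell preincubation. Readout: FRET substrate fluorescence after 2 h at RT.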
# [11] = qHTS assay for small molecule activators of the p53 signaling pathway (AID 651743; active means well fitted activation curve with a large enough effect in the signal ratio, not every such curve was filed as active; the % refers to the signal ratio); conditions: HCT-116 p53RE-bla, beta-lactamase FRET ratio, 16 h; activation: stronger effect = higher value
# How it was run: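 Agonist-mode quantitative HTS in HCT-116 cells carrying a p53-response-element beta-lactamase reporter; 16 h compound treatment at 37 C, then FRET substrate loading for 2 h at room temperature and fluorescence read.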
# [12] = qHTS assay for small molecule activators of the nuclear factor-kappa B (NF-kB) signaling pathway (AID 651749; active means well fitted activation curve with a large enough effect in the signal ratio; the % refers to the signal ratio); conditions: NF-kB-bla ME-180 cells, beta-lactamase FRET ratio, 16 h; stronger effect = higher value
# How it was run: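 Human ME-180 cervical cells with an NF-kB-bla construct; compounds added via 23 nL pin transfer, DMSO as vehicle; incubation 16 hr. Reporter activity measured by FRET disruption.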
# [13] = qHTS assay for small molecule disruptors of the mitochondrial membrane potential - 1 hr assay (AID 651754); further: nearly all actives have a fitted effect of over 35% in size
# How it was run: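 Mitochondrial potential in living HepG2 cells after 1 hr compound treatment at 37C was read with Mito-MPS dye added for a further 30 min. Red aggregate and green monomer fluorescence were measured; loss of potential leaves dye as cytoplasmic monomers.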
# [14] = qHTS assay for small molecule disruptors of the mitochondrial membrane potential - 5 hr assay (AID 651755); further: nearly all actives have a fitted effect of over 40% in size
# How it was run: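 Seed HepG2 overnight, add compound, incubate 5 hr at 37C and 5% CO2, stain 30 min with Mito-MPS, then measure monomer (490/535 nm) and aggregate (540/590 nm) fluorescence.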
# [15] = Cell Viability - NIH 3T3 (AID 541; active means well fitted curve in the direction sought with a large enough effect; an effect the other way counts as inactive or inconclusive;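 further: cells exposed to compound for 40 hours; nearly all actives have a fitted effect of over 25% in size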); conditions: NIH 3T3 cell viability, qHTS; activity change, negative = cytotoxicity: at 92.2 µM (top of the series)
# How it was run: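 Intracellular ATP (CellTiter-Glo luminescence, 20 min at room temperature) measured after 40 hr compound exposure at 37 °C of 1000 NIH 3T3 mouse fibroblasts/well in complete medium; AC50 derived by Hill-equation modelling of qHTS concentration-response curves.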
# [16] = target: Estrogen receptor (Homo sapiens) (UniProt P03372); test: qHTS assay for small molecule antagonists of estrogen receptor alpha signaling (AID 588513; active means well fitted curve in the direction sought with a large enough effect in the signal ratio, with a control signal flat, not every such curve was filed as active; the % refers to the signal ratio)
# How it was run: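 Fluorescence from CCF4 substrate after 2 h at room temperature gave reporter activity; cells had been exposed to compound and 0.5nM 17-beta-estradiol for 18 h at 37 C. Hill-equation fitting yielded IC50 and maximal response.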
# [17] = target: Estrogen receptor (Homo sapiens) (UniProt P03372); test: qHTS assay for small molecule agonists of estrogen receptor alpha signaling (AID 588514); further: nearly all actives have a fitted effect of over 70% in size
# How it was run: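 EC50 and efficacy came from Hill fits of beta-lactamase reporter signal (CCF4 dye, 2 h at room temperature) scaled between DMSO and 20 nM 17-beta-estradiol. Agonist mode: HEK293 ER-alpha-UAS-bla cells in charcoal/dextran-stripped serum medium, 18 h compound exposure at 37 C.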
# [18] = Cell Viability - SH-SY5Y (AID 544; active means well fitted curve in the direction sought with a large enough effect; an effect the other way counts as inactive or inconclusive;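 further: cells exposed to compound for 40 hours; nearly all actives have a fitted effect of over 55% in size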); conditions: SH-SY5Y neuroblastoma cell viability; viability change, negative = cytotoxic: at 92.2 µM (top of the series)
# How it was run: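 Cytotoxicity measured via ATP-dependent luciferase luminescence (CellTiter-Glo) following 40 h, 37 °C exposure of 1500 SH-SY5Y cells per well. Concentration-response data were fitted with the standard Hill equation to give AC50.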
# [19] = qHTS assay for small molecule antagonists of peroxisome proliferator-activated receptor delta signaling (AID 588535; active means well fitted inhibition curve with a large enough effect in the signal ratio, with a control signal flat, not every such curve was filed as active; the % refers to the signal ratio;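 on max response: cells co-treated with a PPAR-delta agonist as stimulator during compound exposure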); conditions: HEK293T PPARd-UAS-bla, beta-lactamase FRET ratio, 18 h; 460 nm channel
# How it was run: (§1)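 Inhibition of PPAR-delta response element-driven beta-lactamase expression is measured in HEK293T cells exposed to a compound titration series for 18 hrs at 37 C. Half-maximal inhibition comes from Hill equation fitting.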
# [20] = target: Peroxisome proliferator-activated receptor delta (Homo sapiens) (UniProt Q03181); test: as above
# How it was run: as §1
# Estrogen receptor (Homo sapiens), sequence (P03372 whole entry, looked up): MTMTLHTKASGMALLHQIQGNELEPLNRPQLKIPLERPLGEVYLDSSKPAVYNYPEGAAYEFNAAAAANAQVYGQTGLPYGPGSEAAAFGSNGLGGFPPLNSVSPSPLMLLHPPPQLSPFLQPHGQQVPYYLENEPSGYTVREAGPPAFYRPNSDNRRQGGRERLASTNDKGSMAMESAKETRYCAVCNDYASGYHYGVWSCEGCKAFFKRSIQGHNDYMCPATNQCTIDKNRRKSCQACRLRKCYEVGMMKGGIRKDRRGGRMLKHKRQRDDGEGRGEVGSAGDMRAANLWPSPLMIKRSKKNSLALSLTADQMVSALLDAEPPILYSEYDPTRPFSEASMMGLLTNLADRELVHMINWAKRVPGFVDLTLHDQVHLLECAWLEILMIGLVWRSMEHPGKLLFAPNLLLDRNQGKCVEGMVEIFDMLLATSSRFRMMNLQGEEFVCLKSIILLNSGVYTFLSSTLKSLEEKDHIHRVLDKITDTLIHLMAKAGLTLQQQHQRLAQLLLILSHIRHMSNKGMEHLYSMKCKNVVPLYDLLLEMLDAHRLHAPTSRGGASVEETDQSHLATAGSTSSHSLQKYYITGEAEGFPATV
# Bile acid receptor (Homo sapiens), sequence (Q96RI1 whole entry, looked up): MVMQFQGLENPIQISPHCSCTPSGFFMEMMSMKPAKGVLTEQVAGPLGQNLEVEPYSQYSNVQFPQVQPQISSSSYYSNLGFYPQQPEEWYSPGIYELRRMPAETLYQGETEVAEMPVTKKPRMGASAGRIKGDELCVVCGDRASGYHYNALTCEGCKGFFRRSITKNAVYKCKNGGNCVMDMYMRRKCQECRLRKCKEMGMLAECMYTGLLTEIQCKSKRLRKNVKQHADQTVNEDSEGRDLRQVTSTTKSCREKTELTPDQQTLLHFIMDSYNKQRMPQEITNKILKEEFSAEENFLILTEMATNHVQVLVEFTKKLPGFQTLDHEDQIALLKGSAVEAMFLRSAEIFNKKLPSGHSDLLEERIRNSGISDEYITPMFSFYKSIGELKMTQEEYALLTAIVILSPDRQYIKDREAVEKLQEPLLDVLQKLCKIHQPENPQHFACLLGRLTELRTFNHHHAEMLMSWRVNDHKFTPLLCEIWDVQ
# Peroxisome proliferator-activated receptor delta (Homo sapiens), sequence (Q03181 whole entry, looked up): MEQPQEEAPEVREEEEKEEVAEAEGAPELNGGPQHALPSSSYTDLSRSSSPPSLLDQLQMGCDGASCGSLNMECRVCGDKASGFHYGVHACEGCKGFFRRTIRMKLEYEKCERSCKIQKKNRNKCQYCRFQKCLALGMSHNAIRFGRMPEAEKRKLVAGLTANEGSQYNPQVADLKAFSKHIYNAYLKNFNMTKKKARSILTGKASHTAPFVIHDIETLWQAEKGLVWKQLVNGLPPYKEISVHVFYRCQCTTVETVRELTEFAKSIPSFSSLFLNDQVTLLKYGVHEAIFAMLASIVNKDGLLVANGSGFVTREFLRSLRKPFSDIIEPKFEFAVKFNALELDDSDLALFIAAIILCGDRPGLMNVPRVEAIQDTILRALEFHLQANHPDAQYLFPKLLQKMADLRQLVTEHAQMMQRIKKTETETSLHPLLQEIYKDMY
# Glucocorticoid receptor (Homo sapiens), sequence (P04150 whole entry, looked up): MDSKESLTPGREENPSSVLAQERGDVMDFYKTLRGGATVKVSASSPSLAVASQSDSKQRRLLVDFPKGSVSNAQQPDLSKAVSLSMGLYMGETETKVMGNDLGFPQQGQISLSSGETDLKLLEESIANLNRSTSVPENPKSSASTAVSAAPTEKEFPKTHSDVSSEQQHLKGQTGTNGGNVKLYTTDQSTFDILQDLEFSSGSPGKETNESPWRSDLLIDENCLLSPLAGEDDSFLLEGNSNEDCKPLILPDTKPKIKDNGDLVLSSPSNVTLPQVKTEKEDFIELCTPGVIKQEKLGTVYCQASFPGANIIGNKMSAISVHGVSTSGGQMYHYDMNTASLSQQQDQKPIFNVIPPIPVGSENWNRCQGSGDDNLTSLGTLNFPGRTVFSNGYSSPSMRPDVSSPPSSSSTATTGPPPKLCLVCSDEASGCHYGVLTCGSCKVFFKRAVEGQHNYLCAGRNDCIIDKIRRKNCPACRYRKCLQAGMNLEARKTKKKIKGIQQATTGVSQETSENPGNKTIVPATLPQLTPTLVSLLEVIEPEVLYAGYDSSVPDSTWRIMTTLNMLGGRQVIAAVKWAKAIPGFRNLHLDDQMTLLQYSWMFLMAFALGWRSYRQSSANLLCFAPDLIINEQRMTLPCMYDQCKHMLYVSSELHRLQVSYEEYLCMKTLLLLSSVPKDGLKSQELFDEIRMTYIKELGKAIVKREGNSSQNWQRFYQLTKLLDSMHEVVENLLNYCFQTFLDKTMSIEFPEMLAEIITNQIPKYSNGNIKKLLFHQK
# Peroxisome proliferator-activated receptor gamma (Homo sapiens), sequence (P37231 whole entry, looked up): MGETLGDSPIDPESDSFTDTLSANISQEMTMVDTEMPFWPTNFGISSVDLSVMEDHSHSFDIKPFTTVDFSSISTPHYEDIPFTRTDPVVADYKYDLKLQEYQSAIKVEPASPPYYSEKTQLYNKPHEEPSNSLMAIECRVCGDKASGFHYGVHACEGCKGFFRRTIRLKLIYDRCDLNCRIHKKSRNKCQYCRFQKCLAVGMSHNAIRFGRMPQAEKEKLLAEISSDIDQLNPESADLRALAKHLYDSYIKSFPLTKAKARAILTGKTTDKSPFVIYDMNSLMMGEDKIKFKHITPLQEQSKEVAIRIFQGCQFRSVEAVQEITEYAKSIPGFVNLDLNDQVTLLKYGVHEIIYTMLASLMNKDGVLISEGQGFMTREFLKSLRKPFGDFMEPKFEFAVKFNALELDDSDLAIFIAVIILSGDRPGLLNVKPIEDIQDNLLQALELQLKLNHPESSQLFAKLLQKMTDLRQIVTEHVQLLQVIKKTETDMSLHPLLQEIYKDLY
# Retinoic acid receptor RXR-alpha (Homo sapiens), sequence (P19793 whole entry, looked up): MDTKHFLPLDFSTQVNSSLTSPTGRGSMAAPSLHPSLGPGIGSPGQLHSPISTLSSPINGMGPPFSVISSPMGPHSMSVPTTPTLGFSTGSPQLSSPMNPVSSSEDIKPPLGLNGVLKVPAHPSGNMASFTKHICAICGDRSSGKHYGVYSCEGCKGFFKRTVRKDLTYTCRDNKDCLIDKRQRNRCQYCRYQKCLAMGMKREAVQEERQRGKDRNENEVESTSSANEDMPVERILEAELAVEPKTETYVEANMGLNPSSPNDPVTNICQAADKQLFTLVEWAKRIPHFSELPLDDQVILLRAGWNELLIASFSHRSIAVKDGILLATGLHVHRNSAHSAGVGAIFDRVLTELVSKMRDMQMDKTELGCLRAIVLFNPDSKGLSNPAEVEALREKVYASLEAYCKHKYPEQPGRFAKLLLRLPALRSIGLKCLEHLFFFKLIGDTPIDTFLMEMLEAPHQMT
Structure (SMILES),Potency [1],caspase-3 activation [2],Potency [3],outcome [4],activation [5],outcome [6],outcome [7],Potency [8],outcome [9],Potency [10],activation [11],activation [12],Potency [13],Potency [14],Potency [15],Potency [16],Potency [17],Potency [18],max response [19] [%],outcome [20]
CCOC(=O)CC(SP(=O)(OC)OC)C(=O)OCC (stereo not given),> 92 µM (inactive),1.26% (inactive),inactive,inactive,2.95% (inactive),inactive,inactive,inactive,inactive,42.2 µM (active),-0.7% (inactive) and -2.82% (inactive),-1.06% (inactive) and 1.21% (inactive),inactive,inactive,,,,,,
Brc1ccc(Oc2ccc(Br)cc2Br)c(Br)c1,> 92 µM (inactive),,inactive,,,,,inactive,,,,0.581% (inactive),,inactive,inactive,inactive,inactive,,,
N#CC(O)c1ccccc1 (stereo not given),,2.09% (inactive),inactive,inactive,-0.987% (inactive),inactive,,inactive,inactive,inactive,,0.595% (inactive),,,inactive,,,inactive,6.88,inactive
Cc1cccc(C)c1N,> 92 µM (inactive),,inactive,inactive,0.219% (inactive),,inactive,,inactive,inactive,1.32% (inactive),-1.09% (inactive),inactive,,inactive,inactive,,inactive,17.3,inactive
Cl/C=C/CCl,,,inactive,,1.37% (inactive),inactive,inactive,inactive,inactive,inactive,-2.05% (inactive),0.574% (inactive),,inactive,,,,inactive,5.14,inactive
C=CC(=O)OCC(C)C,,0.654% (inactive),inactive,,-2.2% (inactive),inactive,inactive,inactive,inactive,inactive,-0.853% (inactive),0.0391% (inactive),,,inactive,inactive,,inactive,-6.69,inactive
CN=C=O,,-0.0583% (inactive),,,,,inactive,,,inactive,-2.98% (inactive),,inactive,,,,,inactive,61.5,inactive
O=[N+]([O-])c1c(Cl)c(Cl)c(Cl)c(Cl)c1Cl,,0.645% (inactive),inactive,,-3.84% (inactive) and -0.795% (inactive),inactive,inactive,,,37.6 µM (active) and 24.3 µM (active),-1.05% (inactive) and 4.15% (inactive),-2.45% (inactive) and -1.33% (inactive),inactive,inactive,,inactive,inactive,inactive,0.973,

# — PubChem BioAssay (NCATS)
